Measurements reported in PubChem BioAssay AID1159580 (chemical genetic matrix, 2015).
In all, about 5,500 compounds went through this assay and about 2,000 (36%) were called active. Not shown: some 18% with an inconclusive outcome. No stated cut-off is given here; in the data, active means normalized growth mostly below about 0.91 (no sharp cut-off); inconclusive means no clear call, values can overlap the other calls; inactive means mostly above about 0.92. The list shows a part of the results.

Assay: chemical genetic growth profiling, strain panel (AID 1159580);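 further: tested at 20 µM; growth read once vehicle control cultures reached saturation at 30 °C; 1 = growth at the plate median or of vehicle wells; lower values mean less growth of the strain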
Details: growth OD

Measured: normalized growth

COc1c2ccoc2nc2c(OC)c(OCC(O)C(C)(C)O)ccc12 (configuration not stated)
inactive: S. cerevisiae deletion strains, locus YJR075W, strain HOC1, active compounds read low 1.07 | S. cerevisiae deletion strains, locus YKL009W, strain mrt4, active compounds read low 0.944 | S. cerevisiae deletion strains, locus YKL068W, active compounds read low 0.978 | S. cerevisiae deletion strains, locus YKL085W, strain MDH1 (second series), active compounds read low 1 | S. cerevisiae deletion strains, locus YKL085W, strain MDH1, active compounds read low 1 | S. cerevisiae deletion strains, locus YKL160W, strain elf1, active compounds read low 1.03 | S. cerevisiae deletion strains, locus YKL190W, strain CNB1, active compounds read low 0.979 | S. cerevisiae deletion strains, locus YKR001C, strain vps1, active compounds read low 0.985 | S. cerevisiae deletion strains, locus YKR026C, strain gcn3, active compounds read low 1.02 | S. cerevisiae deletion strains, locus YKR091W, strain srl3, active compounds read low 1.01 | S. cerevisiae deletion strains, locus YLL001W, strain dnm1, active compounds read low 1.03 | S. cerevisiae deletion strains, locus YLL026W, active compounds read low 1.01 | S. cerevisiae deletion strains, locus YLL041C, strain sdh2, active compounds read low 1.02 | S. cerevisiae deletion strains, locus YLR027C, strain aat2, active compounds read low 1.03 | S. cerevisiae deletion strains, locus YLR039C, strain RIC1, active compounds read low 0.974 | S. cerevisiae deletion strains, locus YLR058C, strain SHM2, active compounds read low 0.991 | S. cerevisiae deletion strains, locus YLR102C, strain apc9, active compounds read low 0.99 | S. cerevisiae deletion strains, locus YLR113W, strain HOG1, active compounds read low 1.03 | S. cerevisiae deletion strains, locus YLR221C, strain rsa3, active compounds read low 1.03 | S. cerevisiae deletion strains, locus YLR258W, strain gsy2, active compounds read low 1.02 | S. cerevisiae deletion strains, locus YLR262C, strain YPT6 (second series), active compounds read low 1.04 | S. cerevisiae deletion strains, locus YLR262C, strain YPT6, active compounds read low 0.938 | S. cerevisiae deletion strains, locus YLR268W, strain sec22, active compounds read low 1.02 | S. cerevisiae deletion strains, locus YLR320W, strain mms22, active compounds read low 1.03 | S. cerevisiae deletion strains, locus YLR330W, strain CHS5, active compounds read low 0.992 | S. cerevisiae deletion strains, locus YLR342W, strain FKS1 (second series), active compounds read low 0.992 | S. cerevisiae deletion strains, locus YLR342W, strain FKS1, active compounds read low 1.02 | S. cerevisiae deletion strains, locus YLR357W, strain rsc2, active compounds read low 1.06 | S. cerevisiae deletion strains, locus YLR370C, strain arc18, active compounds read low 1.01 | S. cerevisiae deletion strains, locus YLR371W, strain rom2, active compounds read low 0.976 | S. cerevisiae deletion strains, locus YLR384C, strain iki3, active compounds read low 1 | S. cerevisiae deletion strains, locus YLR418C, strain cdc73, active compounds read low 1.04 | S. cerevisiae deletion strains, locus YML016C, strain PPZ1, active compounds read low 0.99 | S. cerevisiae deletion strains, locus YML032C, strain rad52, active compounds read low 0.974 | S. cerevisiae deletion strains, locus YML120C, strain ndi1, active compounds read low 1.02 | S. cerevisiae deletion strains, locus YML124C, strain tub3, active compounds read low 0.99 | S. cerevisiae deletion strains, locus YMR058W, strain fet3, active compounds read low 1.03 | S. cerevisiae deletion strains, locus YMR078C, strain ctf18, active compounds read low 0.97 | S. cerevisiae deletion strains, locus YMR125W, strain sto1, active compounds read low 1.04 | S. cerevisiae deletion strains, locus YMR129W, active compounds read low 1.01 | S. cerevisiae deletion strains, locus YMR205C, strain PFK2, active compounds read low 1.04 | S. cerevisiae deletion strains, locus YMR223W, strain ubp8, active compounds read low 0.961 | S. cerevisiae deletion strains, locus YMR231W, strain pep5, active compounds read low 1 | S. cerevisiae deletion strains, locus YMR263W, strain SAP30, active compounds read low 1.01 | S. cerevisiae deletion strains, locus YMR307W, strain GAS1, active compounds read low 0.941 | S. cerevisiae deletion strains, locus YNL067W, strain RPL9B, active compounds read low 1.03 | S. cerevisiae deletion strains, locus YNL071W, strain lat1, active compounds read low 1.02 | S. cerevisiae deletion strains, locus YNL128W, strain TEP1, active compounds read low 1.01 | S. cerevisiae deletion strains, locus YNL153C, strain GIM3, active compounds read low 1.02 | S. cerevisiae deletion strains, locus YNL183C, strain NPR1, active compounds read low 0.985 | S. cerevisiae deletion strains, locus YNL209W, strain ssb2, active compounds read low 1.02 | S. cerevisiae deletion strains, locus YNL233W, strain BNI4, active compounds read low 1.02 | S. cerevisiae deletion strains, locus YNL248C, strain rpa49, active compounds read low 1.02 | S. cerevisiae deletion strains, locus YNL250W, strain rad50, active compounds read low 0.989 | S. cerevisiae deletion strains, locus YNL271C, strain bni1, active compounds read low 0.989 | S. cerevisiae deletion strains, locus YNL298W, strain CLA4, active compounds read low 0.975 | S. cerevisiae deletion strains, locus YNL307C, strain MCK1, active compounds read low 0.976 | S. cerevisiae deletion strains, locus YNL322C, strain KRE1 (second series), active compounds read low 1.03 | S. cerevisiae deletion strains, locus YNL322C, strain KRE1, active compounds read low 0.995 | S. cerevisiae deletion strains, locus YNR049C, strain mso1, active compounds read low 1.02 | S. cerevisiae deletion strains, locus YNR052C, strain pop2, active compounds read low 0.962 | S. cerevisiae deletion strains, locus YOL006C, strain TOP1, active compounds read low 1.01 | S. cerevisiae deletion strains, locus YOL012C, strain htz1 1.86 | S. cerevisiae deletion strains, locus YOL147C, strain pex11, active compounds read low 0.996 | S. cerevisiae deletion strains, locus YOR001W, strain rrp6, active compounds read low 1.02 | S. cerevisiae deletion strains, locus YOR061W, strain CKA2, active compounds read low 0.997 | S. cerevisiae deletion strains, locus YOR069W, strain VPS5, active compounds read low 0.99 | S. cerevisiae deletion strains, locus YOR070C, strain gyp1, active compounds read low 1 | S. cerevisiae deletion strains, locus YOR080W, strain dia2, active compounds read low 0.999 | S. cerevisiae deletion strains, locus YOR083W, strain WHI5, active compounds read low 1.03 | S. cerevisiae deletion strains, locus YOR106W, strain vam3, active compounds read low 1.04 | S. cerevisiae deletion strains, locus YOR136W, strain idh2, active compounds read low 0.982 | S. cerevisiae deletion strains, locus YOR144C, strain elg1, active compounds read low 0.978 | S. cerevisiae deletion strains, locus YOR184W, strain ser1, active compounds read low 0.946 | S. cerevisiae deletion strains, locus YOR231W, strain MKK1, active compounds read low 1.01 | S. cerevisiae deletion strains, locus YOR265W, strain rbl2, active compounds read low 1 | S. cerevisiae deletion strains, locus YOR270C, strain vph1, active compounds read low 1.07 | S. cerevisiae deletion strains, locus YOR290C, strain snf2, active compounds read low 1.02 | S. cerevisiae deletion strains, locus YOR316C, strain cot1, active compounds read low 0.99 | S. cerevisiae deletion strains, locus YPL051W, strain arl3, active compounds read low 1.05 | S. cerevisiae deletion strains, locus YPL055C, strain LGE1, active compounds read low 1.03 | S. cerevisiae deletion strains, locus YPL078C, strain atp4, active compounds read low 1.03 | S. cerevisiae deletion strains, locus YPL106C, strain sse1, active compounds read low 1.02 | S. cerevisiae deletion strains, locus YPL240C, strain hsp82, active compounds read low 1 | S. cerevisiae deletion strains, locus YPL241C, strain CIN2, active compounds read low 0.992 | S. cerevisiae deletion strains, locus YPL256C, strain CLN2, active compounds read low 1.03 | S. cerevisiae deletion strains, locus YPR119W, strain clb2, active compounds read low 0.998 | S. cerevisiae deletion strains, locus YPR141C, strain kar3, active compounds read low 0.995 | S. cerevisiae deletion strains, locus YPR163C, strain tif3, active compounds read low 0.98 | S. cerevisiae deletion strains, locus YPR167C, strain met16, active compounds read low 0.992 | S. cerevisiae deletion strains, strain wtn01, active compounds read low 1.02 | S. cerevisiae strains, strain wild type, active compounds read low 0.996
